Where “and” joins values, the source holds several entries; their conditions need not be identical. Equal entries are not always repeated. The panel holds about 83,000 compounds, 20% with a hit somewhere; the sample as a whole holds those more often.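 Single-concentration screen, 48 h exposure, 96-well plates. Endpoint: percent growth. Below 10 = active.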 Calls of active or inactive are those of the source.
How the values were obtained:
Test in all cases: NCI-60 one-dose screen, 48 h (100 = growth as untreated, 0 = no growth, -100 = all killed)
Settings in all cases: 10 µM unless noted
SK-MEL-2 melanoma = test system: SK-MEL-2 melanoma
EKVX NSCLC = test system: EKVX NSCLC
SN12C renal = test system: SN12C renal
UO-31 renal = test system: UO-31 renal
TK-10 renal = test system: TK-10 renal
ACHN renal = test system: ACHN renal
CAKI-1 renal = test system: CAKI-1 renal
A498 renal = test system: A498 renal
HL-60(TB) leukemia = test system: HL-60(TB) leukemia
CCRF-CEM leukemia = test system: CCRF-CEM leukemia
MOLT-4 leukemia = test system: MOLT-4 leukemia
SR leukemia = test system: SR leukemia
RPMI-8226 leukemia = test system: RPMI-8226 leukemia
OVCAR-8 ovarian = test system: OVCAR-8 ovarian
OVCAR-5 ovarian = test system: OVCAR-5 ovarian
OVCAR-4 ovarian = test system: OVCAR-4 ovarian
SK-OV-3 ovarian = test system: SK-OV-3 ovarian
IGROV1 ovarian = test system: IGROV1 ovarian
OVCAR-3 ovarian = test system: OVCAR-3 ovarian
HS 578T breast = test system: HS 578T breast

Row | Compound | growth (SK-MEL-2 melanoma) | growth (EKVX NSCLC) | growth (SN12C renal) | growth (UO-31 renal) | growth (TK-10 renal) | growth (ACHN renal) | growth (CAKI-1 renal) | growth (A498 renal) | growth (HL-60(TB) leukemia) | growth (CCRF-CEM leukemia) | growth (MOLT-4 leukemia) | growth (SR leukemia) | growth (RPMI-8226 leukemia) | growth (OVCAR-8 ovarian) | growth (OVCAR-5 ovarian) | growth (OVCAR-4 ovarian) | growth (SK-OV-3 ovarian) | growth (IGROV1 ovarian) | growth (OVCAR-3 ovarian) | growth (HS 578T breast)
1 | CC[C@H](C)[C@H](NC(=O)[C@H]1CCCCN1C)C(=O)N(C)[C@H](CCc1nc(C(=O)N[C@@H](Cc2ccccc2)C[C@H](C)C(=O)O)cs1)C(C)C | 32.3% (inactive) | 47.7% (inactive) | 46.8% (inactive) | 49% (inactive) | 49.4% (inactive) | 47% (inactive) | 51.2% (inactive) | -7.5% (active) | -34.5% (active) | 14.9% (inactive) | 20.4% (inactive) | 18.6% (inactive) | 25.2% (inactive) | 15.8% (inactive) | 46.8% (inactive) | 43.8% (inactive) | 12.3% (inactive) | 41.5% (inactive) | -4.67% (active) | 27.7% (inactive)
2 | C[C@]12CCc3sc(Nc4ccc(OC(F)(F)F)cc4)nc3C1=CC[C@@H]1[C@@H]2CC[C@]2(C)C(=O)CC[C@@H]12 | 61.8% (inactive) | 78.4% (inactive) | 71.2% (inactive) | 54.3% (inactive) | 98.2% (inactive) | 71.6% (inactive) | 60.4% (inactive) | 75% (inactive) | 44% (inactive) | 5.05% (active) | 4.15% (active) | 16.9% (inactive) | 2.88% (active) | 66.5% (inactive) | 91.9% (inactive) | 64% (inactive) | 69.9% (inactive) | 93.6% (inactive) | 37.4% (inactive) | 38.5% (inactive)
3 | CCCCCCCCCCCCCCCC[N+](C)(C)C | -67.6% (active) and -2.51% (active) | -51.6% (active) and 29.3% (inactive) | -87.8% (active) | -82.3% (active) and 62.9% (inactive) | -72.8% (active) and -39.9% (active) | 19.4% (inactive) | -58.7% (active) and 18.4% (inactive) | -58% (active) and 25.3% (inactive) | -66.6% (active) and -38.9% (active) | -51.4% (active) and 1.36% (active) | -52.4% (active) | -54.9% (active) and -48.6% (active) | -14.9% (active) and -9.1% (active) | 0.0915% (active) | -4.82% (active) | -34.5% (active) and 17.2% (inactive) | -55.5% (active) and 11% (inactive) | -64% (active) and -56.6% (active) | -85.4% (active) and -1.42% (active) | -24.3% (active) and 2.19% (active)
4 | CN(C)c1ccc([N+](=O)[O-])c([N+](=O)[O-])c1 | 90% (inactive) and 103% (inactive) | 96% (inactive) and 96.2% (inactive) | 105% (inactive) and 97.7% (inactive) | 117% (inactive) and 84.7% (inactive) | 135% (inactive) and 114% (inactive) | 98.1% (inactive) and 106% (inactive) | -35% (active) and 87.6% (inactive) | 109% (inactive) | 66.7% (inactive) and 88.1% (inactive) | 80.9% (inactive) and 94.2% (inactive) | 107% (inactive) and 100% (inactive) | 78.3% (inactive) | 106% (inactive) and 103% (inactive) | 104% (inactive) and 96.3% (inactive) | 113% (inactive) and 101% (inactive) | 101% (inactive) | 108% (inactive) and 112% (inactive) | 112% (inactive) and 107% (inactive) | 119% (inactive) and 125% (inactive) | 96.4% (inactive) and 103% (inactive)
5 | CC12CCC3C4CCC(=O)C=C4CCC3C1CC1CC(=O)OC12 (centres undefined) | 104% (inactive) | 110% (inactive) | 93.8% (inactive) | 85.5% (inactive) | 89.8% (inactive) | 103% (inactive) | 102% (inactive) | 98.9% (inactive) | 105% (inactive) | 102% (inactive) | 95.6% (inactive) | 90.6% (inactive) | 94.3% (inactive) | 97.2% (inactive) | 107% (inactive) | 103% (inactive) | 101% (inactive) | 96.7% (inactive) | 101% (inactive) | 95.7% (inactive)
6 | Oc1ccc(O)c(Cl)c1 | 102% (inactive) | 112% (inactive) | 89.7% (inactive) and 99.6% (inactive) | 56.6% (inactive) and 75.2% (inactive) | 124% (inactive) and 110% (inactive) | 95.9% (inactive) and 101% (inactive) | 93.4% (inactive) and 101% (inactive) | 109% (inactive) and 98.6% (inactive) | 12.3% (inactive) and 94.8% (inactive) | 15.5% (inactive) and 64.5% (inactive) | 65.6% (inactive) and 105% (inactive) | 70.4% (inactive) and 94.5% (inactive) | 28.5% (inactive) and 91.1% (inactive) | 90.4% (inactive) and 102% (inactive) | 112% (inactive) and 113% (inactive) | 107% (inactive) and 104% (inactive) | 108% (inactive) and 105% (inactive) | 107% (inactive) and 108% (inactive) | 79.6% (inactive) and 97.8% (inactive) | 93.5% (inactive) and 97.7% (inactive)
7 | C/C(=C\c1ccn(-c2ccc(N)cc2F)n1)[C@@H]1C[C@@H]2O[C@]2(C)CCC[C@H](C)[C@H](O)[C@@H](C)C(=O)C(C)(C)[C@@H](O)CC(=O)O1 | 13.5% (inactive) | 46.7% (inactive) | 29.3% (inactive) | 29.1% (inactive) | 48.3% (inactive) | 38.9% (inactive) | 41.4% (inactive) | 0.324% (active) | 3.32% (active) | 12.9% (inactive) | 10.6% (inactive) | 13.8% (inactive) | 7.57% (active) | 18.7% (inactive) | 23.5% (inactive) | 61.1% (inactive) | 33.9% (inactive) | 34.8% (inactive) | -4.43% (active) | -1.48% (active)
8 | Cc1cc(C(C)(C)C)ccc1O | 110% (inactive) | 112% (inactive) | 114% (inactive) | 86.9% (inactive) | 108% (inactive) | 112% (inactive) | 101% (inactive) | 96% (inactive) | 96.9% (inactive) | 106% (inactive) | 99.5% (inactive) | 93.8% (inactive) | 105% (inactive) | 102% (inactive) | 120% (inactive) | 109% (inactive) | 100% (inactive) | 107% (inactive) | 105% (inactive) | 99.8% (inactive)
9 | Cc1ccc(S(=O)(=O)n2cc([C@@]3(O)C[C@H](CSC#N)OC3=O)c3ccccc32)cc1 | 61% (inactive) | 102% (inactive) | 60.7% (inactive) | 56.2% (inactive) | 64.2% (inactive) | 63% (inactive) | 66.8% (inactive) | 97.1% (inactive) | 80.1% (inactive) | 31.7% (inactive) | 7.16% (active) | 49% (inactive) | 16.3% (inactive) | 83.2% (inactive) | 83.9% (inactive) | 75.7% (inactive) | 99.6% (inactive) | 71.6% (inactive) | 54.8% (inactive) | 44.4% (inactive)
10 | O=Cc1cn(Cc2ccccc2)c2ccccc12 | 27.1% (inactive) | 120% (inactive) | 98.1% (inactive) | 55.6% (inactive) | 25.1% (inactive) | 91.3% (inactive) | 21.9% (inactive) | -92.7% (active) | 105% (inactive) | 104% (inactive) | 99.8% (inactive) | 93% (inactive) | 61.2% (inactive) | 85.8% (inactive) | -20.3% (active) | 55.1% (inactive) | 61.4% (inactive) | -21.4% (active) | 68.6% (inactive) | 150% (inactive)
11 | CO[C@@H]([CH2][Hg][O]C(=O)c1ccccc1)[C@@H]([CH2][Hg][O]C(=O)c1ccccc1)OC | 105% (inactive) | 110% (inactive) | 98.2% (inactive) | 88.8% (inactive) | 128% (inactive) | 99% (inactive) | 94.3% (inactive) | 117% (inactive) | 64.9% (inactive) | -6.61% (active) | 27.4% (inactive) | 50.2% (inactive) | 92.2% (inactive) | 83.8% (inactive) | 111% (inactive) | 93.8% (inactive) | 73.2% (inactive) | 96.4% (inactive) | -92.8% (active) | 113% (inactive)
12 | O=C1C=C(N2CC2)c2ccccc2C1=O | 90.7% (inactive) | 114% (inactive) | 51.2% (inactive) | 53.9% (inactive) | 118% (inactive) | 21% (inactive) | 32.3% (inactive) | 102% (inactive) | 8.35% (active) | -11.5% (active) | 5.2% (active) | 0.0144% (active) | 40.5% (inactive) | 73.2% (inactive) | 123% (inactive) | 96.1% (inactive) | 76% (inactive) | 70.7% (inactive) | 83.3% (inactive) | 107% (inactive)
13 | COc1cc(C2C3=C(CCCC3=O)N(CCO)c3cc4c(cc32)CCC4)cc(OC)c1OC (centres undefined) | 76.9% (inactive) | 81.2% (inactive) | 92.6% (inactive) | 67.8% (inactive) | 82.1% (inactive) | 94.9% (inactive) | 64% (inactive) | 100% (inactive) | 102% (inactive) | 20.3% (inactive) | 93.5% (inactive) | 117% (inactive) | 76.2% (inactive) | 83.5% (inactive) | 96.1% (inactive) | 75.5% (inactive) | 114% (inactive) | 98.4% (inactive) | 93.5% (inactive) | 

From PubChem BioAssay (NCI)
